This is one part of a sample in which hits are shown more often than they occur.
ST2 IL33 inh – IL1RL1 inhibition | AlphaLISA ST2-Fc/biotin-IL-33 interaction, 1 h | 2.3% of 78,000 active | Q01638 | AID 1259354 | inhibition, % for hits at 17 µM; in the data active = inhibition above about 30%
Target sequence (Q01638 whole entry, looked up): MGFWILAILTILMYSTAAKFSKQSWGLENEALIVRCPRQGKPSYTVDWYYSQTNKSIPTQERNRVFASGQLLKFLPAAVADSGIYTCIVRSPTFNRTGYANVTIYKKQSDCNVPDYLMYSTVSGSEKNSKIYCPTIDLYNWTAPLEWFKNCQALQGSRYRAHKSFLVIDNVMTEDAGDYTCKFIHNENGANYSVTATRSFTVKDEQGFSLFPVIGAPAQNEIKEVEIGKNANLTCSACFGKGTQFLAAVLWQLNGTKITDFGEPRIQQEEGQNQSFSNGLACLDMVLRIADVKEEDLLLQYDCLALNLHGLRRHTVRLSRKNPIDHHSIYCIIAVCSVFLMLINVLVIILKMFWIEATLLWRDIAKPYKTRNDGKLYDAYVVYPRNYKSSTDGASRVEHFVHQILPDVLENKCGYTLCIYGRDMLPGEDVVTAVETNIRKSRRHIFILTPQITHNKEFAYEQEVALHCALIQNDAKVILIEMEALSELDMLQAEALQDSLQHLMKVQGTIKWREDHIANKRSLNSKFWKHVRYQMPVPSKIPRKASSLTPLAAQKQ
Starred values were filed as active, the others as inactive; i = inactive.

SMILES	ST2 IL33 inh
CC1=NN(c2ccc(Br)cc2)C(=O)/C1=C/c1ccc(-c2ccc3c(c2)C(=O)OC3)o1	i
Cn1c(C(O)(c2ccccc2)c2nc3ccccc3n2C)nc2ccccc21	i
CCOC(=O)c1ccc(Oc2ncnc3sc4c(c23)CCCC4)cc1	i
CC1=C(C(=O)N2CCOCC2)C(c2ccccc2Cl)n2c(nc3ccccc32)N1 (stereo not given)	i
COc1ccc(C2=Nn3c(nnc3-c3ccccc3Cl)SC2)cc1	i
Cc1cc(N2CCC(C)CC2)nc2ccc(NC(=O)c3ccc4c(c3)OCO4)cc12	i
Cc1ccccc1C1C(C#N)=C(N)OC2=C1C(=O)CC(C)(C)C2 (stereo not given)	i
COc1ccc(N2C(=O)S/C(=C\c3ccc(O)cc3)C2=O)cc1	i
O=C(Cc1ccccc1[N+](=O)[O-])N1CCN(c2ccccn2)CC1	i
Cc1cnn(-c2ccc3nnc(-c4ccc(Cl)cc4)n3n2)c1	36.0%*
COc1ccc2c(c1)CCC1C2CC[C@@]2(C)C1CC[C@@H]2NCCCCCCN1C(=O)C=CC1=O (stereo not given in full)	46.0%*
COc1ccc(N2CCN(C(=O)c3cc4cc5ccc(OC)cc5nc4s3)CC2)cc1	i
O=C1CCCC2=C1C(c1cccc(O)c1)c1c(nc(SCc3ccccc3Cl)[nH]c1=O)N2 (stereo not given)	i
CN(c1ccccc1)c1ncnc(N)c1[N+](=O)[O-]	i
Cc1ncc2c(c1CNC(=O)c1cncs1)CCN(C(=O)c1ccc3c(c1)c1ccccc1n3C)C2	i
CC(=O)NC1=NN(C(C)=O)C(C)(c2cccc(Br)c2)S1 (stereo not given)	i
COc1cc(/C=C2\C(=O)N(c3ccccc3)N=C2C)c([N+](=O)[O-])cc1OC	i
CCCc1cc(-c2cc(NC3CCNCC3)nc3[nH]ccc23)nc(C)n1	38.0%*
Cn1c(=O)n(C)c2cc(CNC(=O)Cc3c[nH]c4ccccc34)ccc21	30.0%*
COc1ccc(/C=C2/SC(=O)N(CN3CCCCC3)C2=O)c(OC)c1	i
O=C1NCCN2CCN(C(=O)CNS(=O)(=O)c3cccs3)CC12 (stereo not given)	i
Cc1ccc(CN2CCN(Cc3nc(-c4ccccc4)no3)CC2CCO)o1 (stereo not given)	i
CCOc1ccc(NC(=O)COc2ccc(OC)cc2)cc1	i
COc1cc(-c2nnc3n2C(C)(C)Cc2ccccc2-3)cc(OC)c1OC	i
Cc1ccnc(N2CCN(C(=O)c3ccccc3C3CCNC3)CC2)c1 (stereo not given)	i
SMILES	ST2 IL33 inh
Cc1ccc(S(=O)(=O)N2CCc3ccccc32)cc1C(N)=O	i
O=C1S/C(=C\c2ccccc2Cl)C(=O)N1c1ccc(O)cc1	38.0%*
O=C(Nc1nc(-c2ccccc2)cs1)c1ccccc1	i
CCOc1ccc(-n2c(SCc3ccc(F)cc3)nc3c(c2=O)SCC3)cc1	i
O=C1C(=Cc2cccn2-c2ccc(Br)cc2)C(=O)c2ccccc21	i
COc1cccc2cc(-c3nc(-c4ccc(Cl)cc4)cs3)c(=O)oc12	i
CCc1ccc(NC(=O)c2noc3c2CC(C(C)(C)C)CC3)cc1 (stereo not given)	53.0%*
CC1(C)Cc2nc3sc4c(=O)[nH]cnc4c3cc2CS1	80.0%*
O=C1c2ccccc2-c2ccc(Br)cc21	32.0%*
COC(=O)Oc1ccc2c(=O)c(Oc3ccc(C)cc3)coc2c1	30.0%*
NC(=O)CSC1=NN2CCCC(=O)N=C2S1	i
Cc1ccc2nc(-c3ccc(N)cc3O)oc2c1	34.0%*
CC(NC(=O)Cc1nn[nH]n1)C1=CCCCC1 (stereo not given)	i
O=C(C1CC1)N1CCc2cc(S(=O)(=O)NCc3ccc(F)cc3)ccc21	i
O=C(Nc1ccncc1)c1c(O)c2ccccc2[nH]c1=O	i
CCC1(CC)OC(c2cccn2-c2ccc([N+](=O)[O-])cc2)Nc2ccccc21 (stereo not given)	54.0%*
COc1ccc(OC)c(NC(=O)c2ccccc2Br)c1	i
COc1ccc(/C=C(\C#N)[N+](=O)[O-])cc1	i
CC(C)N=C(NS(=O)(=O)c1cccs1)c1ccccc1	i
O=C(O)CCN(CCC(=O)O)c1nnc(-c2ccccc2)o1	i
Cc1nc2c(ccc3nc(NC(=O)CCSc4ccccc4)sc32)s1	i
CC1=C(C(=O)Nc2cccc(C)n2)C(c2ccccc2Cl)C2=C(CC(C)(C)CC2=O)N1 (stereo not given)	i
CC1CN(CC(O)COc2ccc(C(C)(C)C)cc2)CC(C)O1 (stereo not given)	i
Cc1cc(C)c(NC(=O)COc2ccc(C)c(C)c2)c(C)c1	i
CCOC(=O)c1[nH]ncc1CN1CCn2cncc2C1	i
SMILES	ST2 IL33 inh
COc1cccc(NC(=O)N[C@H]2[C@H](O)[C@@H](N3CCCC3)[C@@H]3OC[C@H]2O3)c1	47.0%*
COc1cccc2c1OCC(CN1CCCN(C(=O)c3ccco3)CC1)=C2	i
COc1ccccc1/C=C(\C#N)c1nc(-c2cccc([N+](=O)[O-])c2)cs1	i
CCCOc1ccc2oc(=O)c3c(c2c1)CCCN3C(=O)CN1CCN(c2ccccc2)CC1	i
CC1=C(C(=O)OCCC#N)C(c2cccc(Br)c2)NC(=O)N1 (stereo not given)	i
O=C(Nc1cccc(NC(=O)c2ccco2)c1)c1cccc(Br)c1	53.0%*
COc1ccc(CCC(=O)Nc2ccc(N(C)C)cc2)cc1	46.0%*
O=[N+]([O-])c1cccc(CN2CCC(N3CCCCCC3)CC2)c1	i
COCc1ccc(C(=O)N2CC(=O)N(Cc3ccccn3)CC(OCc3cccc(OC)c3)C2)o1 (stereo not given)	i
CN1C(N)=NC(=O)C12COC(c1cccnc1)OC2 (stereo not given)	i
COc1ccc(NS(=O)(=O)c2c(C)n[nH]c2C)cc1	i
Cc1ccc(C(O)=C2C(=O)C(=O)N(c3nncs3)C2c2ccc(F)cc2)cc1 (stereo not given)	i
Oc1ccc(/C=C/c2ccc(/C=C/c3ccc(O)cc3)c(Br)c2)cc1	i
CC(=O)n1cc(/C=C2/N=C(c3ccccc3)OC2=O)c2ccccc21	61.0%*
CCn1c(=N)c(C(=O)NC)cc2c(=O)n3ccccc3nc21	i
O=C1NC(=O)/C(=C\c2cccc([N+](=O)[O-])c2)S1	i
CC(C)CCNC(=O)Cn1c(=O)n(CC2CCC(C(=O)NC(C)C)CC2)c(=O)c2sccc21 (stereo not given)	i
CCN(CC)C(=O)Cn1c(=O)n(-c2ccc(OC)cc2OC)c(=O)c2c(C)c(C)sc21	i
O=C(c1coc(=O)c2ccccc12)N1CCCc2ccccc21	i
CN(C)CCN(C)[C@H]1[C@@H]2OC[C@@H](O2)[C@@H](NCc2ccc(OC(F)(F)F)cc2)[C@@H]1O	i
O=[N+]([O-])c1ccc(CN2CCN(Cc3ccccc3)CC2)o1	i
O=[N+]([O-])c1ccc(CN2C[C@H](O)C[C@H]2c2nc(-c3ccc(OC(F)(F)F)cc3)no2)cc1	i
COc1cc2c(cc1CNc1cc(C3CCNCC3)ncn1)OCCO2	i
CCCCNC(=O)c1cc2cc3cc(OC)ccc3nc2s1	i
COc1ccc([C@H]2OC[C@H]3[C@@H]2CO[C@@H]3c2ccc(OC)c(OC)c2)cc1OC	i
CCOC(=O)N1CCN(C(=O)Nc2ccc3nc(C)c(C)nc3c2)CC1	i
COc1cc(N/C=C(/C#N)c2nc(-c3ccc(F)cc3)cs2)c(OC)cc1Cl	i
CCNC(=O)O[C@@H]1CO[C@H]2[C@@H]1OC[C@@H]2NC(=S)Nc1cccc(C#N)c1	92.0%*

Source: PubChem BioAssay
